# SSB-PriA inh: blocks PriA binding to SSB C-terminal tail | inhibition, % at 33 µM | AlphaScreen SSBct-PriA binding, biotinylated peptide | hit rate 0.6% among 430,000; in the data active = inhibition mostly above about 37%, no sharp cut-off; inactive = mostly below about 20%;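 also: plate controls were negative control peptide for no effect and reference peptide for full effect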
# RN4220 kill: S. aureus RN4220 growth inhibition; inhibition, % (concentration not given with the values); OD600, 16 h; hit rate 0.33% among 330,000; AID 1259311; in the data active = inhibition above about 85%;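 also: plate controls were untreated cells for no effect and reference antibiotic for full effect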
# CCHFV vOTU inh: blocks the CCHF virus ovarian tumor domain protease; hit rate 0.55% among 370,000; CCHFV vOTU protease, Pep-AMC fluorescence; inhibition, % at 11.5 µM; in the data active = inhibition above about 30%; also: 0% = vehicle wells with enzyme and 100% = no enzyme wells
# DUSP3 inh: DUSP3 (human) phosphatase inhibition; recombinant VHR phosphatase, pNPP absorbance; inhibition, % at 13.3 µM; hit rate 0.52% among 290,000; AID 1654; in the data active = inhibition above about 50%
# Target sequence (P51452 whole entry, looked up): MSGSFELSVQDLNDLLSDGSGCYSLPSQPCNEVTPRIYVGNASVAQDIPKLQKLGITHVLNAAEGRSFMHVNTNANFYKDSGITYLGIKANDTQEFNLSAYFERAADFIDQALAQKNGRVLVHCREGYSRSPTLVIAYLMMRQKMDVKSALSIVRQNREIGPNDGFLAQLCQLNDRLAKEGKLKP
# Sa ugtP lethal: compounds lethal to S. aureus RN4220 ugtP deletion mutant. AID 1259309. hit rate 0.54% among 330,000. OD600 growth, 16 h. growth inhibition, % (concentration not given with the values); in the data active = growth inhibition above about 68%;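 also: plate controls were untreated wells for no effect and antibiotic for full effect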
# * hit, by the source's call; · = not tested or not shown; ! = not confirmed by another sample. Compounds with a hit are over-represented: about 1.5% of the library has one in this group of screens.
SMILES,SSB-PriA inh,RN4220 kill,CCHFV vOTU inh,DUSP3 inh,Sa ugtP lethal
Cc1cc2cc(CNC(=O)Nc3ccccc3)ccc2[nH]1,44*!,-3,6,16,-6
O=C1CC(c2ccccc2F)C(=O)N1 (centres undefined),42*,·,·,·,·
CCN1C(=O)Cc2cc(NC(=O)Nc3cccc(OC)c3)ccc21,-3,·,·,·,·
O=[N+]([O-])c1cc([N+](=O)[O-])c(Oc2cccc3c2CCCC3)cc1NN1CCCCC1,-5,3,2,·,1
COc1ccc2sc(N(CCN3CCOCC3)C(=O)c3cccc(SC)c3)nc2c1,1,·,·,·,·
CCc1cccc(CC)c1NC(=O)c1cccc(N)c1,-6,1,-4,56*,4
CN(C)S(=O)(=O)c1ccc(C(=O)Nc2ccc(CC(=O)NCc3cccs3)cc2)cc1,-1,·,·,·,·
c1ccc(-c2ccc(SCc3cccnc3)nn2)nc1,76*,1,0,23,3
N#Cc1nc(-c2cccs2)oc1NCc1ccccc1,25,3,-195,2,-2
O=C(Nc1nnc(-c2ccco2)o1)c1ccno1,-6,·,·,·,·
COc1ccc(C(=O)CC(=O)C(=O)Nc2ccc(C)cc2Cl)cc1,2,25,-6,14,20
Cc1cccc(-c2noc(-c3ccc[nH]c3=O)n2)c1,2,·,·,·,·
OCc1ccc(-c2nn(Cc3ccccc3)c3ccccc23)o1,41*,12,-4,·,-6
COc1ccc(CN2CCCC(C(=O)N3CCc4ccccc4C3)C2)cc1OC (centres undefined),-27,2,-10,59*,4
COc1cccc(C(=O)Nc2ncnc3sccc23)c1OC,10,·,·,·,·
COC(=O)[C@]12C[C@H](CC(=O)NCCc3ccccc3OC)C(=O)N(CCc3ccc(OC)c(OC)c3)C1=C[C@H](C(C)C)O[C@@H]2C1CC1,·,·,14,·,·
Cc1cccc(NC(=O)[C@@H]2CCCN2C(=O)OC(C)(C)C)c1,-8,1,13,58*,1
CN(C)CCOC(=O)C12CC3(C)CC(C)(CC(C)(C3)C1)C2,2,4,-8,52*,-9
Cc1onc(-c2ccccc2Cl)c1C(=O)Nc1nc2c(s1)CN(S(C)(=O)=O)CC2,1,·,·,·,·
Nc1ccc(N2CCOCC2)c2nonc12,12,5,109*,30,8
O=C(NCCc1ccccc1)NC[C@H]1CCCN1c1ccccc1,20,·,·,·,·
COc1ccc(CN2CCN(C(C)C(=O)NC(C)c3ccc(F)cc3)CC2)cc1F (centres undefined),-14,8,-17,12,3
Cn1c(=O)c(C(=O)c2ccccc2)nc2ccccc21,-2,-2,3,52*,1
O=C(Nc1ccc(Cl)c(Cl)c1)N(Cc1ccsc1)Cc1ccco1,-4,·,·,·,·
CCN1CCCc2cc(CCNC(=O)c3ccccc3C(F)(F)F)ccc21,59*,·,·,·,·
SMILES,SSB-PriA inh,RN4220 kill,CCHFV vOTU inh,DUSP3 inh,Sa ugtP lethal
O=C(Nc1nc(-c2ccccc2)cs1)c1ccccc1[N+](=O)[O-],84*,·,·,·,·
Cn1nc(CNC(=O)c2ccc(OC(F)(F)F)cc2)cc1-c1ccccn1,-2,·,·,·,·
Cc1cc(N(C)C)ccc1N=Nc1ccc(N)cc1,93*,-3,3,·,14
CN(C(=O)c1ccc2c(=O)n3c(nc2c1)CCCCC3)c1ccccc1,-17,11,4,53*,8
CSc1ccccc1C(=O)Nc1nc(-c2ccccn2)cs1,106*,·,·,·,·
CCC(C)C1CN(C(C)CN2CCCC2CN2C(N)=NCC2Cc2ccccc2)C(=N)N1CCCC1CCCC1 (centres undefined),·,100*,·,·,100*
Oc1ccc(CSC2CCCCC2)c2cccnc12,69*,·,·,·,·
CC(C)C(=O)N1CCN(c2ccc(NC(=O)c3ccc([N+](=O)[O-])o3)cc2Cl)CC1,-12,47,-2,33,56
CN(C)NC(=S)Nc1ccc2nc(-c3ccccn3)c(-c3ccccn3)nc2c1,79*,2,-2,7,5
CCN(C(=O)c1ccccc1F)c1nc(-c2ccc(OC)cc2)cs1,-12,-7,-2,20,90*
O=[N+]([O-])c1ccc(C[n+]2cccc3c4ccccc4ccc32)cc1,5,-3,-15,8,-4
CCOC(=O)/C(C#N)=C/c1ccc(-c2ccsc2C(=O)OC)o1,-12,5,-5,53*,6
CCCCCC(=O)Nc1nc(C)c(-c2csc(Nc3cc(OC)ccc3OC)n2)s1,-5,-6,26,51*,-3
CC[n+]1c(/C=C/C=C/c2ccc(N(C)C)cc2)sc2ccccc21,61*,88*,16,4,82*
O=C(Nc1nc(-c2ccccc2)cs1)c1cc(Cl)ccc1[N+](=O)[O-],34,·,·,·,·
Cc1ccc2nc(N(CCCn3ccnc3)C(=O)C3COc4ccccc4O3)sc2c1 (centres undefined),35*,·,·,·,·
Cc1cc(C)n(-c2ncc(NC(=O)c3ccc4c(c3)OCO4)cn2)n1,-23,·,·,·,·
O=C1C(=O)N(c2ccc(O)cc2)C(c2ccccc2[N+](=O)[O-])C1=C(O)c1ccccc1 (centres undefined),1,·,·,·,·
CC(=O)Nc1ccc(S(=O)(=O)Nc2ccc3c(c2)CN(C(=O)c2ccco2)CC3)cc1,-7,·,·,·,·
COc1cc(CNc2ncnc3c2ncn3[C@H]2CN(Cc3cccc(C(F)(F)F)c3)C[C@@H](COC(C)=O)O2)cc(OC)c1OC,·,·,5,·,·
O=[N+]([O-])c1ccc(/C=N/Nc2ccccn2)cc1,·,·,-3,58*,·
O=C(Nc1ccc2oc(=O)ccc2c1)c1ccc(-c2cccc([N+](=O)[O-])c2)o1,-1,·,10,58*,·
CN1/C(=C\C(=O)Nc2ccc(Cl)cc2)C(C)(C)c2ccccc21,-6,94*,1,30,97*
CCOCCCn1c(SCc2nc(-c3ccc(SC)cc3)no2)nc2ccccc2c1=O,-25,·,·,·,·
C[n+]1nc(Nc2cccc3ccccc23)sc1-c1ccc(C(=O)O)cc1,·,·,·,19,·
SMILES,SSB-PriA inh,RN4220 kill,CCHFV vOTU inh,DUSP3 inh,Sa ugtP lethal
O=C(NCCN1CCOCC1)c1ccc(Cl)c(S(=O)(=O)N2CCCC2)c1,39*,2,-6,41,3
O=C(Nc1nnc(Cc2cccs2)o1)c1ccc(Cl)s1,35*,·,·,·,·
COc1ccc(-c2cc3c(=O)n(Cc4nc(-c5ccc(Cl)cc5)no4)ccn3n2)cc1,-3,·,·,·,·
Cn1c(C2CCN(S(C)(=O)=O)CC2)nn(Cc2cccc(C(F)(F)F)c2)c1=O,-13,·,·,·,·
CCOC(=O)c1cc(NC(=O)C2C3CCC(O3)C2C(=O)O)cc(C(=O)OCC)c1 (centres undefined),53*,-1,-22,25,-6
c1ccc2c(C(c3ccc4c(c3)OCO4)c3c[nH]c4ccccc34)c[nH]c2c1,37*,·,·,·,·
c1ccc(Cn2nnc3c(N4CCN(Cc5ccc6c(c5)OCO6)CC4)ncnc32)cc1,-1,-3,-14,51*,12
COc1cccc(C(=O)NCCNc2ccc(Nc3ccccn3)nn2)c1OC,1,·,·,·,·
CCCC1CC(C(=O)NC(C(C)O)C2OC(SC)C(O)C(O)C2O)N(C)C1 (centres undefined),·,100*,·,·,99*
COc1cc(C=NO)nc(-c2ccccn2)c1,83*,·,0,·,·
COc1ccc(S(=O)(=O)CCCC(=O)Nc2cc(C)no2)cc1,-15,·,·,·,·
O=c1ccc(-c2nc(-c3cnccn3)no2)cn1Cc1ccccc1F,-6,·,·,·,·
CCCCOc1ccc(CCN)cc1Cl,3,4,-14,5,0
COc1ccc(N2CCN(c3ncnc4c3cnn4-c3cccc(C)c3)CC2)cc1,3,·,·,·,·
CC(C)c1nc(-c2ccc(N3CCN(C(=O)Cc4cn(C)c5ccccc45)CC3)nc2)no1,61*,·,·,·,·
CCCCCCOC(=O)CCc1c(C)nc(N)[nH]c1=O,-5,4,-8,52*,-4
CCOC(=O)c1c(C)c(C(=O)N2CCc3ccccc3C2)c(C)n1CC,39*,5,-3,22,9
CCN(CC)C(=O)Cn1cc(C(=O)C(=O)Nc2ccc(OC(F)(F)F)cc2)c2ccccc21,3,·,·,·,·
CN(C1CCCCC1)S(=O)(=O)c1ccc(C(=O)Nc2nc(-c3ccccn3)cs2)cc1,14,·,·,·,·

# Screening data deposited in PubChem BioAssay by several laboratories.
